KDM5B inh: blocks human KDM5B histone demethylase activity; Potency, µM (top dose mostly 57.7 µM), actives largely listed as inhibitors; KDM5B demethylase, FDH-coupled NADH fluorescence (FDH is formaldehyde dehydrogenase); AID 1347165; 220,000 compounds, 2.6% hits; Q9UGL1; active = well fitted inhibition curve with a large enough effect; note: 0% is about no effect; nearly all actives have a fitted effect of over 70% in size
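Inhibition is measured as reduced NADH fluorescence generation from FDH coupling to formaldehyde release. Truncated KDM5BΔAP at 200 nM final acts on H3K4me3 peptide (12.5 µM in substrate mix) in pH 7.5 HEPES buffer with Tween-20, 30 min, room temperature.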
Active calls of the source: *; i = inactive. The full list was thinned out, with hits kept by preference. Potency is the fitted concentration of half-maximal effect.

SMILES | KDM5B inh
CC1(CNc2ccccc2)COc2ccc(C(=O)N3CC(O)C3)cc2N1 (centres undefined) | i
CC(=O)N1CCN(c2cc(-c3noc([C@@H]4CCCN4Cc4ccc(CO)o4)n3)ccn2)CC1 | 28.2µM*
COCCOC1CCN(C(=O)Nc2ccc3c(c2)OCCO3)CC1 | i
O=C(Nc1ccc(Cl)cc1)NC1CCN(c2nc3ncccc3o2)CC1 | i
COCCN1C(=O)[C@@H]2C[C@@H](CN2Cc2ccc3ccccc3n2)Oc2ccccc21 | 31.6µM*
CC(C)c1nc(CNC(=O)c2ccc(OC3CCN(C(=O)C4CC4)CC3)cc2)cs1 | i
Cc1ccc(Nc2c(-c3cccnc3)nc3ccc(Br)cn23)cc1 | i
CCn1nccc1C(=O)N1CCC(Oc2ccccc2)C1 (centres undefined) | i
O=C1/C(=C/c2ccc([N+](=O)[O-])cc2)CCOc2ccc(F)cc21 | i
COCCNC(=O)c1ccc2c(c1)N(C)C(CC(=O)NCc1ccon1)CO2 (centres undefined) | 28.2µM*
COCCCNc1nc2c([S+](=O)([O-])c3cc(OC)ccc3OC)nnn2c2ccccc12 | 79.4µM*
Cc1ccc(NC(=O)CC(C)(C(=O)O)c2ccccc2)c(O)c1 (centres undefined) | i
CC(C)c1noc(CN(C)C(=O)c2cc(-c3cnn(C)c3)nc3ccccc23)n1 | 28.2µM*
O=C(N[C@H]1CCN2C(=O)c3cc(-c4ccc(F)cc4F)ccc3NC(=O)[C@H]12)c1cccs1 | i
CNS(=O)(=O)Cc1ccccc1CNC(=O)c1cc(F)cc(F)c1 | i
O=C(NCCc1cnc(-c2ccccc2)[nH]1)c1ccc(-c2ccccc2)cc1 | i
O=C(NC1CCCN(c2nc3ncccc3o2)C1)c1cccc(Cl)c1 (centres undefined) | i
COc1ccc(C(=O)N[C@H]2CO[C@H]3[C@@H]2OC[C@H]3OCC(N)=O)cc1 | i
CCOc1ccc(C(=O)N[C@H]2C[C@@H]3OCC[C@H]23)cc1OCC | i
CC(O)CNc1ccc(-c2nc(CCCc3ccccc3)no2)cn1 (centres undefined) | i
O=Cc1cc(Br)cc(Cl)c1O | i
CCCc1cc(=O)[nH]c(SCC(=O)N2CCN(S(=O)(=O)c3ccccc3)C2)n1 | i
O=C(Nc1ccc(CC(=O)N2CCOCC2)cc1)c1cccc(Cl)c1 | i
Cn1cnc2c1c(=O)n(CC(=O)NCc1ccccc1Cl)c(=O)n2C | i
Cc1ccc(-c2noc(COC(=O)Cc3n[nH]c(=O)c4ccccc34)n2)cc1F | i
SMILES | KDM5B inh
CCc1ccc(NC(=O)c2ccc3c(Cl)c4c(nc3c2)CCC4)cc1 | i
NC(=O)NNC(=S)NC12CC3CC(CC(C3)C1)C2 | i
Cc1nc(C)c(C(=O)N2CCC(Cc3nc(-c4ccccc4)n[nH]3)CC2)s1 | i
COCCCNC(=O)Cc1csc2nc(C)c(-c3cc(C)n(-c4ccccc4F)n3)c(=O)n12 | 28.2µM*
N#CCSc1ccccc1C(=O)NC1CC1 | i
O=C(c1cccc(Br)c1)N1CCN(c2ccccn2)CC1 | i
O=C(N[C@H]1CCN2C(=O)c3cc(-c4ccsc4)ccc3NC(=O)[C@@H]2C1)c1cccs1 | 22.4µM*
CCOC(=O)c1cnn(-c2ncnc3sc4c(c23)CCC(C)C4)c1N (centres undefined) | i
NC(=O)COc1ccc(C(=O)N[C@@H]2CNCCC[C@H]2O)cc1 | i
Cc1cccc2c(=O)c(-c3ccccc3)c(N)oc12 | i
CCc1cc(CC)n(-c2nc3c(c(=O)n(Cc4ccc(F)cc4)c(=O)n3C)n2C)n1 | i
COc1ccc(C(=O)N2CCOc3ccc(CCC(N)=O)cc3C2)cc1F | i
O=C1COc2ccc(OCc3cccnc3)nc2CN1CCOc1ccccc1 | i
CCCN(CC1CCOC1)C(=O)c1ccccc1Br (centres undefined) | i
CC(C)(Oc1nn(CC2CC2)c2ccc(CN3CCCC3)cc12)C(=O)Nc1cccnc1 | 28.2µM*
CCN(CC)C(=O)c1cc(-c2ccc(Cl)cc2)nc2ccccc12 | i
COc1cc(NC(=O)Cn2nc3ccc(SC4CCCCC4)nn3c2=O)cc(OC)c1OC | i
COc1ccc(-c2cc3nc4c(c(=O)n3[nH]2)CN(C(=O)Cc2ccccc2)CC4)cc1 | 28.2µM*
CC(C)CNC(=O)c1ccc2c(c1)C1(CCN(C)C1)CN2CC1CC1 (centres undefined) | 35.5µM*
COc1ccc(CN2CCn3c(nn(-c4ccc(F)cc4F)c3=O)C2)cc1 | 22.4µM*
O=C(CCc1cc(Cl)no1)N(CCS(=O)(=O)N1CCCC1)Cc1ccncc1 | i
CC(C)NC(=O)CSc1nnc(-c2cc3c(s2)CCC(C(C)(C)C)C3)n1C (centres undefined) | i
COc1ccccc1Nc1ncc2c(n1)CN(C(=O)c1cccc(C#N)c1)CCN2 | i
